# Measured values reported in PubChem BioAssay AID1159580 (chemical genetic matrix, 2015).
# “And” between values parts separate entries of the source, which are not always exact repeats. Identical values can stand only once. The campaign covered roughly 5,500 compounds. About 2,000 (36%) were called active. About 18% were inconclusive and are not listed. This is one part of the list. Values without a mark were called inactive. Cut-off read from the data, not from the text of the source: active = normalized growth mostly below about 0.91 (no sharp cut-off); inconclusive = no clear call, values can overlap the other calls; inactive = mostly above about 0.92.
# Experiment: chemical genetic growth profiling, strain panel (AID 1159580);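 note: tested at 20 µM; growth read once vehicle control cultures reached saturation at 30 °C; 1 = growth at the plate median or of vehicle wells; lower values mean less growth of the strain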
# Conditions: S. cerevisiae deletion strains, growth OD
smiles,measurement,setting,value
Oc1cc(O)c2c(c1)O[C@H](c1cc(O)c(O)c(O)c1)[C@H](O)C2,normalized growth,"locus YAL021C, strain ccr4, hits give low values",0.992
same,normalized growth,"locus YAL026C, strain drs2, hits give low values",1.02
same,normalized growth,"locus YAL030W, strain snc1, hits give low values",1.01
same,normalized growth,"locus YBL061C, strain skt5, hits give low values",1.02
same,normalized growth,"locus YBR009C, strain hhf1, hits give low values",1.02
same,normalized growth,"locus YBR021W, strain FUR4, hits give low values",1.03
same,normalized growth,"locus YBR023C, strain chs3, hits give low values",1.02
same,normalized growth,"locus YBR171W, strain sec66, hits give low values",1.03
same,normalized growth,"locus YBR229C, strain ROT2, hits give low values",0.996
same,normalized growth,"locus YBR231C, strain swc5, hits give low values",1
same,normalized growth,"locus YBR279W, strain paf1, hits give low values",1.01
same,normalized growth,"locus YCL011C, strain gbp2, hits give low values",1.02
same,normalized growth,"locus YCL016C, strain dcc1, hits give low values",1.02
same,normalized growth,"locus YCL029C, strain bik1, hits give low values",0.986
same,normalized growth,"locus YCL061C, strain MRC1, hits give low values",1.02
same,normalized growth,"locus YCL069W, strain vba3, hits give low values",1.02
same,normalized growth,"locus YCR088W, strain abp1, hits give low values",1.02
same,normalized growth,"locus YDL005C, strain med2, hits give low values",1.03
same,normalized growth,"locus YDL035C, strain GPR1, hits give low values",1.03
same,normalized growth,"locus YDL040C, strain nat1, hits give low values",1.01
same,normalized growth,"locus YDL074C, strain BRE1, hits give low values",0.981
same,normalized growth,"locus YDL101C, strain DUN1, hits give low values",0.985
same,normalized growth,"locus YDL185W, strain tfp1, hits give low values",0.983
same,normalized growth,"locus YDL192W, strain arf1, hits give low values",0.982
same,normalized growth,"locus YDR001C, strain nth1, hits give low values",1.02
same,normalized growth,"locus YDR069C, strain doa4, hits give low values",0.993
same,normalized growth,"locus YDR101C, strain arx1, hits give low values",0.985
same,normalized growth,"locus YDR137W, strain rgp1, hits give low values",1.06
same,normalized growth,"locus YDR150W, strain NUM1, hits give low values",0.995
same,normalized growth,"locus YDR159W, strain sac3, hits give low values",1.18 [resistant] (active)
same,normalized growth,"locus YDR162C, strain NBP2, hits give low values",1.02
same,normalized growth,"locus YDR195W, strain ref2",1.05
same,normalized growth,"locus YDR297W, strain sur2, hits give low values",1.02
same,normalized growth,"locus YDR318W, strain mcm21, hits give low values",0.999
same,normalized growth,"locus YDR334W, strain swr1, hits give low values",1.02
same,normalized growth,"locus YDR335W, strain msn5, hits give low values",1.01
same,normalized growth,"locus YDR388W, hits give low values",0.988
same,normalized growth,"locus YDR392W, strain spt3, hits give low values",1.02
same,normalized growth,"locus YDR502C, strain sam2, hits give low values",1.02
same,normalized growth,"locus YEL003W, strain gim4, hits give low values",1.02
same,normalized growth,"locus YEL037C, strain rad23, hits give low values",1.01
same,normalized growth,"locus YEL061C, strain CIN8 (second series), hits give low values",1.03
same,normalized growth,"locus YEL061C, strain CIN8, hits give low values",0.999
same,normalized growth,"locus YER015W, strain faa2, hits give low values",0.999
same,normalized growth,"locus YER016W, strain bim1, hits give low values",1.02
same,normalized growth,"locus YER110C, hits give low values",0.984
same,normalized growth,"locus YER111C, strain swi4, hits give low values",1.01
same,normalized growth,"locus YER155C, strain BEM2 (second series), hits give low values",1.01
same,normalized growth,"locus YER155C, strain BEM2, hits give low values",1.01
same,normalized growth,"locus YER167W, strain BCK2, hits give low values",1.02
same,normalized growth,"locus YFR010W, strain ubp6, hits give low values",1.02
same,normalized growth,"locus YGL078C, strain dbp3, hits give low values",0.993
same,normalized growth,"locus YGL086W, strain mad1, hits give low values",0.993
same,normalized growth,"locus YGL167C, strain pmr1, hits give low values",1.01
same,normalized growth,"locus YGL173C, strain kem1, hits give low values",1.02
same,normalized growth,"locus YGL227W, strain vid30, hits give low values",1.02
same,normalized growth,"locus YGL240W, strain doc1, hits give low values",1.03
same,normalized growth,"locus YGL248W, strain PDE1, hits give low values",0.991
same,normalized growth,"locus YGL253W, strain hxk2, hits give low values",1.03
same,normalized growth,"locus YGR135W, strain pre9, hits give low values",0.99
same,normalized growth,"locus YGR252W, strain gcn5, hits give low values",1.02
same,normalized growth,"locus YHR013C, strain ard1, hits give low values",1.03
same,normalized growth,"locus YHR027C, strain rpn1, hits give low values",1.02
same,normalized growth,"locus YHR030C, strain SLT2, hits give low values",0.992 and 0.996
same,normalized growth,"locus YHR079C, strain IRE1 (second series), hits give low values",1.01
same,normalized growth,"locus YHR079C, strain IRE1, hits give low values",1.01
same,normalized growth,"locus YHR094C, strain hxt1, hits give low values",0.983
same,normalized growth,"locus YHR129C, strain ARP1, hits give low values",0.997
same,normalized growth,"locus YHR142W, strain chs7, hits give low values",1.04
same,normalized growth,"locus YHR200W, strain rpn10, hits give low values",0.994
same,normalized growth,"locus YIL066C, strain RNR3, hits give low values",1.01
same,normalized growth,"locus YIL073C, strain SPO22, hits give low values",1.01
same,normalized growth,"locus YIL125W, strain kgd1, hits give low values",0.997
same,normalized growth,"locus YIR030C, strain dcg1, hits give low values",1
same,normalized growth,"locus YJL092W, strain hpr5, hits give low values",1.02
same,normalized growth,"locus YJL095W, strain BCK1 (second series), hits give low values",1.02
same,normalized growth,"locus YJL095W, strain BCK1, hits give low values",0.947 and 1.01
same,normalized growth,"locus YJL115W, strain asf1, hits give low values",1.03
same,normalized growth,"locus YJL129C, strain trk1, hits give low values",1.08
same,normalized growth,"locus YJL134W, strain LCB3, hits give low values",0.992
same,normalized growth,"locus YJL154C, strain vps35, hits give low values",1.02
same,normalized growth,"locus YJL164C, strain tpk1, hits give low values",1.01
same,normalized growth,"locus YJL166W, strain qcr8, hits give low values",1.02
same,normalized growth,"locus YJL168C, strain set2, hits give low values",1
same,normalized growth,"locus YJL187C, strain SWE1 (second series), hits give low values",0.952
same,normalized growth,"locus YJL187C, strain SWE1, hits give low values",1.02
